Shown are actives, neighbours in structure and some others; about 3.8% of the full set was active somewhere.
ERa coact inh – ERα–SRC-1 coactivator interaction inhibitors, primary screen, biochemical, TR-FRET, ERα LBD, estradiol-bound; inhibition, % at 25.6 µM; Estrogen receptor (Homo sapiens), P03372; 86,000 compounds, 1.7% hits; TR-FRET ER-alpha LBD / SRC-1 peptide; in the data active means inhibition above about 50%;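 further: 0% = receptor plus peptide control and 100% = peptide only without receptor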
ERb coact inh – inhibitors of ERβ-SRC1 coactivator interaction, primary screen, biochemical, TR-FRET, ERβ LBD, SRC-1 peptide. inhibition, % at 25.6 µM. TR-FRET ER-beta LBD / SRC1-Cy5 peptide binding; receptor agonist-loaded with 1 µM estradiol. AID 633, 2007. Estrogen receptor beta (Homo sapiens), Q92731. 86,000 compounds, 1.3% hits;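 active means compounds whose percent inhibition of the receptor-coactivator binding signal exceeds about 50% in the single-dose screen, limit read from the data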;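 further: 0% = receptor plus peptide wells without compound and 100% = peptide-only wells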
Target sequence (Q92731 whole entry, looked up, the tested form may be a part): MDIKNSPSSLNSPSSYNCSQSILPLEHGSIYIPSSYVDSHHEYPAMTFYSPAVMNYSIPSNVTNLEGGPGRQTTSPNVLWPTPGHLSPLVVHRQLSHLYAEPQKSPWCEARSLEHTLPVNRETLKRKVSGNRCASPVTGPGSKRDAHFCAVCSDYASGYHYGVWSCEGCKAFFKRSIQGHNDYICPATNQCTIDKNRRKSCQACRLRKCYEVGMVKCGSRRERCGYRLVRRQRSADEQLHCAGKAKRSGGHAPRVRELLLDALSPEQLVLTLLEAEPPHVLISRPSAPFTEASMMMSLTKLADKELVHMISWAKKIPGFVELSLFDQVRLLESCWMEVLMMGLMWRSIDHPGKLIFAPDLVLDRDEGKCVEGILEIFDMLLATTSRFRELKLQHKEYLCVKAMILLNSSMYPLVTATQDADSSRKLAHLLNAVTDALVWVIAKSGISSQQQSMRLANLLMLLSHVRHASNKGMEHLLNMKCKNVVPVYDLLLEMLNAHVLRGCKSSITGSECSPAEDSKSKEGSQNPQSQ
DAT uptake mod – changed hDAT dopamine uptake under cocaine IC80, either direction, primary screen, cocaine antagonist project, cell-based, LLC-PK1 hDAT, [14C]-dopamine uptake, MLSMR; Sodium-dependent dopamine transporter (Homo sapiens), Q01959; AID 449768, 2010; B-score at 10 µM; LLC-PK1 hDAT cells, [14C]-dopamine uptake with cocaine IC80; actives deviate in either direction; 110,000 compounds, 1.3% hits;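 active means Z score or B-score, a plate-position-corrected score, falls beyond the plate's 99.7% confidence bounds, in either direction; inactive means both scores lie inside the 99.7% bounds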;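 further: scored against the spread of the other compound wells on the same plate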
MT1-MMP txn act – MT1-MMP promoter reporter activation – cell-based, luciferase luminescence, primary screen | HT1080 MT1-MMP promoter luciferase reporter, overnight; hits give high values | activation factor at 10 µM | 86,000 compounds, 0.16% hits;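 active means activation factor of at least 2 for MT1-MMP transcription at 10 µM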
ERa coact pot – enhancers of ERα–SRC-1 coactivator binding, primary screen, biochemical, TR-FRET, ERα LBD, low estradiol; TR-FRET ERalpha-LBD/SRC-Cy5 coactivator binding, 2 h; 100 = basal binding, no effect; Estrogen receptor (Homo sapiens), P03372; coactivator binding (% of control), % at 25.6 µM; AID 639, 2007; 86,000 compounds, 1.3% hits; in the data active means activity above about 200%;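 further: binding measured in presence of low estradiol as agonist stimulus; 0% = peptide alone without receptor and 100% = receptor with peptide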
Numbers without * were called inactive; / = no result given; [ ] = another dose, or the depositor's remark.

SMILES	ERa coact inh	ERb coact inh	DAT uptake mod	MT1-MMP txn act	ERa coact pot
Cc1nnc(N2C(=O)c3oc4ccccc4c(=O)c3C2c2ccco2)s1 (stereo not drawn)	50	62*[fluorescence artefact?]	-0.037	1.1	58
Cc1ccc(/C=c2/sc3nnc(-c4ccccc4Cl)n3c2=O)o1	58*[fluorescence artefact?]	44	1.7	1.1	42
O=c1[nH]c2cc3c(cc2cc1C(c1nnnn1Cc1ccccc1)N1CCCc2ccccc21)OCO3 (stereo not drawn)	56*[fluorescence artefact?]	30	1.9	1.2	151
COC(=O)[C@H]1C[C@@H]1[C@H](NC(=O)c1ccccc1)c1ccccc1	/	/	-0.68	1.3	/
Clc1ccc(-n2cccc2/C=N/n2cnnc2)cc1	-3	0	-1.6	1	89
Cc1ccc(NCc2ccccc2O)cc1	3	-5	1.1	1.6	100
O=c1c2c3nc4ccccc4nc3n(-c3ccc4c(c3)OCCO4)c2ncn1C1CCCC1	1	-1	0.088	1	97
Cc1sc2ncnc(OCC(=O)NCC3CCCO3)c2c1C (stereo not drawn)	-11	6	-3.3*	1.1	116
CCOc1cc(C(=O)Nc2ccc3c(c2)OCO3)ccc1OC(F)F	-3	-5	0.98	1.1	130
Cc1ccc(Cl)cc1N1CCN(Cc2nc3ccsc3c(=O)[nH]2)CC1	/	/	1.3	/	/
Clc1ccc(-n2ncc3c(NCC4CCCO4)ncnc32)cc1 (stereo not drawn)	26	55*[fluorescence artefact?]	0.65	0.6	73
Cc1nc2cc(NC(=O)COc3ccc(C#N)cc3)ccc2n1-c1ccccc1	-25	-12	-7.9*	1	115
COc1ccccc1/C=c1\sc2nc(-c3ccncc3)nn2c1=O	9	13	/	1	101
O=C(Nc1ccccc1)c1ccc(N2CCN(c3ccccc3)CC2)c(S(=O)(=O)N2CCOCC2)c1	31	26	-0.028	1.1	405*[fluorescence artefact?]
CCCCOC(=O)CSc1nc(N)c(C#N)c(-c2ccc(OC)cc2)c1C#N	61*[fluorescence artefact?]	41	-0.57	1.2	240*[fluorescence artefact?]
COc1ccc(CC(=O)Nc2cccc(-c3nnc(-c4ccc(C)cc4)o3)c2)cc1OC	/	/	1.7	1	/
O=C(Cc1cccs1)Nc1ccc(S(=O)(=O)Nc2ncccn2)cc1	88*[fluorescence artefact?]	84*	-0.7	1	22
COc1c(O)c(O)cc2c1oc1c3ccccc3oc(=O)c21	/	/	/	1.1	/
Cc1cc(C)nc(SCc2nnc(SCC(=O)Nc3nccs3)n2Cc2ccco2)n1	5	-1	2.2	1	109
CCC(C)c1nc2ccsc2c(N2CCOC2=O)c1-c1ccccc1 (stereo not drawn)	/	/	-0.69	/	/
O=c1c2c3nc4ccccc4nc3n(/N=C/c3ccco3)c2ncn1CCC1=CCCCC1	66*[fluorescence artefact?]	40	0.058	0.9	85
CCOC(=O)c1cnc(SCC(=O)Nc2nc(C)c(C)s2)nc1N	7	2	0.36	1.1	108
N#Cc1c(/N=C/c2ccc(Br)s2)sc2c1CCC2	12	-2	/	2*	77
O=C(CSc1nc2ccccc2[nH]1)N1CCCCC1	-4	-4	0.4	1.6	104
CCOC(=O)C(C(=O)OCC)C(C(=O)OCC)N1CCOCC1 (stereo not drawn)	-1	16	0.053	0.8	86
CCCc1nnc(SCC(=O)N2CCOCC2)n1C	18	1	0.37	1.2	133
O=C(CN1C(=O)COc2ccccc21)N1CCc2ccccc2C1	13	10	-0.019	1.2	97
O=C(NCCN1CCCC1)c1ccc(Cn2c(=S)[nH]c3cc4c(cc3c2=O)OCO4)cc1	70*[fluorescence artefact?]	45	-0.54	1.1	145

Source: PubChem
